The whole screen tested about 39,000 compounds, of which about 3,300 (8.5%) were called active. For the sample, actives were picked, then their nearest neighbours and some compounds at random.
These compounds were tested on HepG2 (assay: cytotoxicity call (relative viability < 0.9)). Settings: 10 µM.

Structure (SMILES) | cytotoxicity call
C[C@@H]1CN([C@@H](C)CO)C(=O)c2cc(NC(=O)c3ccncc3)ccc2O[C@@H]1CN(C)S(=O)(=O)c1cccs1 | inactive
C[C@@H]1CCCCO[C@H](CN(C)Cc2ccccc2)[C@H](C)CN([C@H](C)CO)C(=O)c2cc(NC(=O)Cc3ccccc3)ccc2O1 | inactive
O=C(C[C@@H]1CC[C@H]2[C@@H](COC[C@@H](O)CN2S(=O)(=O)c2ccc(F)cc2)O1)NCc1ccc(Cl)c(Cl)c1 | inactive
CCc1nc2c(C)cc(N3CCN(CC(=O)N4CC(O)C4)CC3)cn2c1N(C)c1nc(-c2ccc(F)cc2)c(C#N)s1 | active
C[C@@H]1CN([C@H](C)CO)C(=O)c2cc(NC(=O)Nc3ccc(C(F)(F)F)cc3)ccc2O[C@@H]1CN(C)S(=O)(=O)c1ccc(Cl)cc1 | active
C[C@@H]1CCCCO[C@H](CN(C)Cc2ccc(C(F)(F)F)cc2)[C@H](C)CN([C@@H](C)CO)C(=O)c2cc(NS(=O)(=O)c3ccccc3)ccc2O1 | active
C[C@@H]1CN([C@H](C)CO)C(=O)Cc2cc(NC(=O)Nc3ccccc3)ccc2O[C@@H]1CN(C)Cc1ccc(-c2ccccc2)cc1 | active
Cc1noc(C)c1NC(=O)Nc1ccc2c(c1)CC(=O)N([C@H](C)CO)C[C@H](C)[C@@H](CN(C)Cc1ccc(Oc3ccccc3)cc1)O2 | inactive
CN(C)CC(=O)N[C@H]1CC[C@H](CC(=O)NCCN2CCCCC2)O[C@H]1CO | inactive
C[C@H](CO)N1C[C@H](C)[C@@H](CN(C)Cc2ccc(Cl)c(Cl)c2)Oc2c(NC(=O)Nc3ccc(F)cc3)cccc2C1=O | inactive
COc1ccc(NC(=O)N(C)C[C@@H]2OCCCC[C@@H](C)Oc3ccc(NC(=O)C4CCCCC4)cc3C(=O)N([C@@H](C)CO)C[C@H]2C)cc1 | inactive
CN1CCN(C(=O)C[C@@H]2CC[C@@H]3[C@H](COC[C@@H](O)CN3C(=O)Nc3cc(Cl)cc(Cl)c3)O2)CC1 | inactive
C[C@@H]1CN([C@@H](C)CO)C(=O)Cc2cc(NC(=O)Nc3cccc4ccccc34)ccc2O[C@H]1CN(C)S(=O)(=O)c1ccc(Cl)cc1 | inactive
Cc1noc(C)c1S(=O)(=O)Nc1ccc2c(c1)C(=O)N([C@@H](C)CO)C[C@@H](C)[C@@H](CN(C)C(=O)Nc1ccc(F)cc1)OCCCC[C@@H](C)O2 | inactive
C[C@@H]1CN([C@@H](C)CO)C(=O)c2cc(NC(=O)Cc3ccccc3)ccc2O[C@@H](C)CCCCO[C@@H]1CN(C)S(=O)(=O)c1cccs1 | inactive
COC(=O)[C@@H](C)S(=O)(=O)NC(=O)c1cnc2ccccn2c1=O | inactive
NS(=O)(=O)c1ccc(CCn2ccn(CC(=O)NCCC3=CCCCC3)c(=O)c2=O)cc1 | inactive
C[C@H]1CN([C@@H](C)CO)C(=O)c2cccc(NC(=O)Nc3ccc(C(F)(F)F)cc3)c2O[C@H]1CN(C)Cc1ccc(-c2ccccc2)cc1 | inactive
Cc1noc(C)c1S(=O)(=O)N(C)C[C@@H]1OCCCC[C@@H](C)Oc2ccc(NC(=O)Nc3ccc(C(F)(F)F)cc3)cc2C(=O)N([C@H](C)CO)C[C@H]1C | inactive
CCN(CC)CCCCNc1ncc2cc(-c3cc(OC)cc(OC)c3)c(NC(=O)NC(C)(C)C)nc2n1 | active
C[C@H](CO)N1C[C@H](C)[C@@H](CN(C)C(=O)NC2CCCCC2)OCCCC[C@H](C)Oc2ccc(NC(=O)Nc3ccc(F)cc3)cc2C1=O | inactive
COc1ccc(CN(C)C[C@H]2OCCCC[C@@H](C)Oc3ccc(NC(=O)Cc4ccccc4)cc3C(=O)N([C@H](C)CO)C[C@H]2C)cc1 | inactive

Structure (SMILES) | cytotoxicity call
Cc1c(C)n2c3c(=O)n(C)c(=O)n(C)c3nc2n1CCN1CCOCC1 | inactive
C[C@H](CO)N1C[C@H](C)[C@@H](CN(C)Cc2ccc3c(c2)OCO3)OCc2ccccc2-c2c(n(C)c3ccccc23)C1=O | inactive
C[C@@H]1CCCCO[C@H](CN(C)C(=O)CCCN(C)C)[C@H](C)CN([C@@H](C)CO)C(=O)c2cc(NC(=O)Nc3ccc(F)cc3)ccc2O1 | inactive
c1ccc(CNc2nn[nH]n2)cc1 | inactive
COc1ccc(S(=O)(=O)N(C)C[C@H]2OCCCC[C@@H](C)Oc3ccc(NS(C)(=O)=O)cc3C(=O)N([C@H](C)CO)C[C@@H]2C)cc1 | inactive
CCS(=O)(=O)N1CC[C@]2(CC1)CN([C@H](CO)c1[nH]c3cc(ccc3c12)OC)C(=O)c1ccc(cc1)F | inactive
C[C@@H]1CN([C@H](C)CO)C(=O)c2cccc(NS(=O)(=O)c3cccs3)c2O[C@@H]1CN(C)Cc1ccc(-c2ccccc2)cc1 | inactive
C[C@@H]1CN([C@@H](C)CO)C(=O)c2cc(NC(=O)Nc3cccc4ccccc34)ccc2O[C@@H](C)CCCCO[C@@H]1CN(C)Cc1ccc2c(c1)OCO2 | inactive
O=C(C[C@@H]1CC[C@@H]2[C@H](COC[C@H](O)CN2S(=O)(=O)c2ccc(F)cc2)O1)NCCN1CCCCC1 | inactive
Cn1cc(S(=O)(=O)Nc2ccc3c(c2)OCCO3)c(=O)n(C)c1=O | inactive
C[C@H](CO)N1C[C@H](C)[C@H](CN(C)Cc2ccncc2)Oc2ccc(NC(=O)Nc3cccc4ccccc34)cc2CC1=O | active
CO[C@@H]1CN(C)C(=O)c2cc(NC(=O)NC3CCCCC3)ccc2OC[C@@H](C)N(CCc2ccccc2)C[C@@H]1C | inactive
CC(C)NC(=O)Nc1ccc2c(c1)C(=O)N(C)[C@@H]1CC[C@@H](CC(=O)NCc3ccc(F)cc3)O[C@@H]1CO2 | inactive
C[C@@H]1CN([C@@H](C)CO)C(=O)c2cc(NS(=O)(=O)c3ccc(Cl)cc3)ccc2O[C@@H](C)CCCCO[C@H]1CN(C)S(=O)(=O)c1ccccc1 | inactive
COc1ccc(S(=O)(=O)Nc2cccc3c2O[C@H](CN(C)Cc2ccc(Oc4ccccc4)cc2)[C@H](C)CN([C@@H](C)CO)C3=O)cc1 | active
COc1ccc(S(=O)(=O)N2C[C@H](O)COC[C@@H]3O[C@H](CC(=O)NCc4ccc(Cl)c(Cl)c4)CC[C@H]32)cc1 | inactive
Cc1ccc(S(=O)(=O)N2C[C@H](O)COC[C@@H]3O[C@H](CC(=O)N4CCc5ccccc5C4)CC[C@H]32)cc1 | inactive
CCOC(=O)CN(C#N)c1nc(C)cc(C)n1 | inactive
Cc1ccc2nc(-c3ccc(NC(=O)C4CCC4)cc3)sc2c1 | inactive
COCC#Cc1ccc2c(c1)O[C@@H](CN(C)C(=O)C1CCCCC1)[C@@H](C)CN([C@H](C)CO)S2(=O)=O | inactive
C[C@@H]1CN([C@H](C)CO)C(=O)CCCn2cc(nn2)CO[C@H]1CN(C)S(=O)(=O)c1ccc2c(c1)OCCCO2 | inactive

Reference: the antibiotic and cytotoxicity screens of Wong et al. (2023)
